GCN5L2 inh – qHTS Assay for Inhibitors of GCN5L2. Histone acetyltransferase KAT2A (Homo sapiens), Q92830. GCN5L2 HAT assay, ThioGlo1 CoA-SH fluorescence. Potency, µM (series often up to 58.9 µM), inactives show at the highest dose activity change, negative = inhibition, actives largely listed as inhibitors. AID 504327, 2011. 390,000 compounds, 0.21% hits; further: potency means the concentration at half of the fitted maximal effect; on the % scale 0 is the no-effect control and ±100 the full control effect
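Preincubate 20nM GCN5L2 with compound 15 min, RT → add 50uM ThioGlo1 + 75uM H3(1-25) + 70uM acetyl-CoA → read fluorescence 0 and 20 min. Primary qHTS; fluorescent artifacts likely.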
rTrxR1 inhibitor – qHTS Assay for Inhibitors of Mammalian Selenoprotein Thioredoxin Reductase 1 (TrxR1): qHTS | Thioredoxin reductase 1, cytoplasmic (Rattus norvegicus), O89049 | recombinant rTrxR1, NADPH fluorescence consumption, selenite substrate | Potency, µM (highest dose often 114 µM), for inactives: at the top dose activity change, negative = inhibition, actives largely listed as inhibitors | 390,000 compounds, 1% hits | AID 588453, 2011; further: potency means the concentration at half of the fitted maximal effect; on the % scale 0 is the no-effect control and ±100 the full control effect; nearly all actives have a fitted effect of over 65% in size
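Rat TrxR1 (90 nM in the dispensed reagent) was pre-reduced with 400 uM NADPH for 5 min at room temperature, then incubated with compound for 15 min. After 400 uM selenite was added, NADPH fluorescence (Ex 340/Em 450 nm) was followed for 8 min.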
VDR inhibitor – Inhibitors of the vitamin D receptor (VDR): qHTS; AID 504847, 2011; Vitamin D3 receptor (Homo sapiens), P11473; Potency, µM, without a hit: max response, negative = inhibition, usual class: inhibitors; 400,000 compounds, 0.93% hits; VDR-SRC2-3 peptide fluorescence polarization, 2 h; further: potency means the concentration at half of the fitted maximal effect; on the % scale 0 is the no-effect control and ±100 the full control effect
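After 23 nl compound addition and a short centrifugation, plates sat for 2 hours at ambient temperature; polarization of fluorescence then indicated loss of VDR binding to peptide SRC2-3.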
Sfp PPTase inh – qHTS Assay for Inhibitors of Bacillus subtilis Sfp phosphopantetheinyl transferase (PPTase); Potency, µM, without a hit: largest response in the series, negative = inhibition, actives largely listed as inhibitors; Biochemical Sfp PPTase activity, qHTS; 310,000 compounds, 3.5% hits;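 further: the enzyme is Sfp with the accession as filed and its product quenches rhodamine fluorescence; potency means the concentration at half of the fitted maximal effect; 0% = enzyme reaction without inhibitor and -100% = no enzyme wells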
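Sfp 15 nM + cpd, 15 min RT; start w/ rhodamine-CoA 5 uM, BHQ-2-YbbR 12.5 uM (final); 50 mM Hepes pH 7.6, 10 mM MgCl2, 0.01% NP-40, 0.01% BSA; read 525/598 nm at 0 and 30 min.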
GLS inh – qHTS for Inhibitors of Glutaminase (GLS); GLS enzymatic activity, qHTS titration; Glutaminase kidney isoform, mitochondrial (Homo sapiens), O94925; 410,000 compounds, 0.21% hits; AID 624170, 2012; Potency, µM (top dose mostly 45.5 µM), for the others: at the top dose activity change, negative = inhibition, hits mostly inhibitors; further: potency means the concentration at half of the fitted maximal effect; on the % scale 0 is the no-effect control and ±100 the full control effect
Target sequence (O94925 whole entry, looked up, canonical isoform): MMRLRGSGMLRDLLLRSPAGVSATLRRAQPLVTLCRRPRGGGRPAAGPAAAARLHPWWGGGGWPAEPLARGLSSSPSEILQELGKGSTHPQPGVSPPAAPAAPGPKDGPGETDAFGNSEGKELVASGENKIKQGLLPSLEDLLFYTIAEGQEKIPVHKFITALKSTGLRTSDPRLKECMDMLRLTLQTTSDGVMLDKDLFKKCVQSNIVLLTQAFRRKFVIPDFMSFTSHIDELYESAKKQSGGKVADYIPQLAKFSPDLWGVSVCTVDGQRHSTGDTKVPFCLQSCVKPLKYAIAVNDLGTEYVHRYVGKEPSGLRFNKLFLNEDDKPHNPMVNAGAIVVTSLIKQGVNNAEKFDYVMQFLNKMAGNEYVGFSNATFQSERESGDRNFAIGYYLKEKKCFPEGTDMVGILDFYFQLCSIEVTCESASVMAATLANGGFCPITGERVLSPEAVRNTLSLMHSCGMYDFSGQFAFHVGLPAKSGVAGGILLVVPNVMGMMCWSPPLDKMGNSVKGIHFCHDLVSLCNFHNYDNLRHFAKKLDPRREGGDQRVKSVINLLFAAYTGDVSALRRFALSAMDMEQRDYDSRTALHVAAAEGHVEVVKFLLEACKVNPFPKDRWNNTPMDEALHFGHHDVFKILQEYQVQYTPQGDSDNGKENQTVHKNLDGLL
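Read-out is an Amplex red fluorescence increase coupled through glutamate oxidase and HRP, measured before and after 30 min room-temperature incubation. hKGA is in 45 mM KH2PO4 (pH 8.2) with 0.02% Tween-20; glutamine added as 1mM solution.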
TrxR1 substrate – qHTS Assay for Substrates of Mammalian Selenoprotein Thioredoxin Reductase 1 (TrxR1): qHTS; Thioredoxin reductase 1, cytoplasmic (Rattus norvegicus), O89049; purified TrxR1 substrate turnover, NADPH consumption readout; Potency, µM (doses to about 114 µM), without a hit: top-dose activity change, negative = substrate turnover; 390,000 compounds, 0.01% hits; further: potency means the concentration at half of the fitted maximal effect; on the % scale 0 is the no-effect control and ±100 the full control effect; nearly all actives have a fitted effect of over 50% in size
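Rat TrxR1, dispensed at 90 nM, was prereduced with 400 uM NADPH (final) for 5 min at ~22 deg C, then incubated with compound 15 min before 400 uM selenite. A first-read NADPH fluorescence drop versus no-compound background flagged substrates.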
USP1-UAF1 confirm – Inhibitors of USP1/UAF1: Hit Validation in Primary Assay | 50 compounds, 50% hits | shares compounds with VDR inhibitor | Ub-Rhodamine cleavage, fluorescence kinetic read | Potency, µM (highest dose often 56.8 µM), for inactives: at the top dose activity change, negative = inhibition, most hits filed as inhibitors | AID 540327, 2011
VDR confirm – qHTS for Inhibitors of the vitamin D receptor (VDR): Hit Validation in Primary Screen. AID 602199, 2012. Potency, µM, most hits filed as inhibitors. 840 compounds, 89% hits. shares compounds with VDR inhibitor. VDR-coactivator inhibition assay, qHTS confirmation; further: potency means the concentration at half of the fitted maximal effect
VDR FP – qHTS for Inhibitors of the vitamin D receptor (VDR): Hit Validation using a Fluorescein Assay. shares compounds with VDR inhibitor. VDR-coactivator binding, fluorescein fluorescence polarization. Potency, µM (doses to about 57.1 µM), for the others: at the highest dose activity change, negative = inhibition, usual class: inhibitors. 840 compounds, 48% hits. AID 602200, 2012; further: potency means the concentration at half of the fitted maximal effect
VDR bla reporter – qHTS for Inhibitors of the vitamin D receptor (VDR): Hit Validation using a Beta-Lactamase Assay; shares compounds with VDR inhibitor; VDR beta-lactamase reporter cells, FRET ratio; cells co-treated with VDR agonist LG190178; Potency, µM (top dose mostly 46.1 µM), for inactives: at the highest dose activity change, negative = inhibition, actives largely listed as inhibitors; 840 compounds, 23% hits; AID 602202, 2012; further: potency means the concentration at half of the fitted maximal effect; on the % scale 0 is the no-effect control and ±100 the full control effect
VDR cytotox – qHTS for Inhibitors of the vitamin D receptor (VDR): Hit Validation using a Cytotoxicity Assay; shares compounds with VDR inhibitor; cytotoxicity counter-screen, cell viability, qHTS; Potency, µM (doses to about 48.3 µM), without a hit: top-dose activity change, negative = cytotoxicity, actives largely listed as cytotoxic; 840 compounds, 18% hits;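 further: potency means the concentration at half of the fitted maximal effect; plate controls were DMSO for no effect and high-concentration cycloheximide for full effect; nearly all actives have a fitted effect of over 75% in size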
An asterisk follows results filed as active; ? = inconclusive; . = no result given; [ ] = dose if it differs, or a comment. Rows were chosen to be rich in hits. Some 3.8% of all compounds tested hit in one or more screens of this group. The call rests on the fitted dose curve; in most records, active means well fitted curve in the direction sought with a large enough effect; inconclusive means small, poorly fitted or top-dose-only effect, or another doubt; inactive means no such curve, though single readings can be large; an effect the other way counts as inactive or inconclusive.

SMILES | GCN5L2 inh | rTrxR1 inhibitor | VDR inhibitor | Sfp PPTase inh | GLS inh | TrxR1 substrate | VDR confirm | VDR FP | VDR bla reporter | VDR cytotox | others
CN1C(=O)/C(=N\OC(=O)c2ccccc2Cl)c2ccccc21 | -1% | 10µM* | ? | -12% | 24% | 5% | 14* | 16µM* | ? | 2%
COc1ccc(-c2cc(C(F)(F)F)nc(S(C)(=O)=O)n2)cc1 | -2% | 10µM* | 40µM* | -18% | 0% | 6% | 18* | 28µM* | ? | ?
O=C(COC(=O)c1ccc([N+](=O)[O-])o1)NCCCc1ccccc1 | -1% | ? | 3% | . | -14% | -6% | . | . | . | .
C=CCOc1c(Br)cc(/C=C2/C(=O)ON=C2C)cc1OC | -7% | ? | 45µM* | ? | -11% | 10% | 9.5* | ? | -10% | 11%
COc1cc(C(Nc2ccccn2)c2ccc3ccc(C)nc3c2O)cc(OC)c1O (stereo not drawn) | -4% | 1.3µM* | 18µM* | 18µM* | 15% | -6% | 7.5* | 5µM* | ? | ?
O=C(NC1CCCCCC1)C(=S)N1CCOCC1 | 3% | -13%[57.1 µM] | 18µM* | 16µM* | 8% | 6%[57.1 µM] | 21* | ? | -4% | 22%
O=C(O)CCN1C(=O)/C(=C\c2cccc(OCc3ccccc3)c2)SC1=S | ? | 1%[57.1 µM] | ? | 11% | -6% | -8%[57.1 µM] | . | . | . | .
CCOC(=O)c1cc(CC)sc1/N=C/C1C(=O)CC(C)(C)CC1=O | -1% | ? | -19% | 8% | 11% | -3% | . | . | . | .
C/C(=N/N=C1\SCC(=O)N1c1ccccc1)c1ccc(C)cc1 | -9% | 20%[57.1 µM] | ? | -9% | 2% | 3%[57.1 µM] | . | . | . | .
O=S(=O)(/N=C(/Sc1ccccc1)c1ccccc1)c1ccc(Cl)cc1 | . | 23% | 50µM* | . | . | 15% | 7.1* | 16µM* | -2% | ?
CCCCN(C)CCNC(=O)c1c(C)oc2ncnc(N3CCOCC3)c12 | -4% | 15% | 0% | . | 3% | 5% | . | . | . | .
N#C/C(=C\c1ccc(-c2cc(Cl)ccc2Cl)o1)C(=O)Nc1cccc2ncccc12 | -17% | ? | ? | . | . | 21%[57.1 µM] | . | . | . | . | USP1-UAF1 confirm=?
CC(C)C[C@H](NC(=O)c1[nH]cnc1C(=O)Nc1ccc(CNC(=O)OC(C)(C)C)cc1)C(=O)OC(C)(C)C | -12% | ? | 9% | 24% | -1% | -15% | . | . | . | .
CC(C)CCC(CCN1CCCC1)c1ccc2c(c1)OCO2 (stereo not drawn) | 2% | 37%[11.4 µM] | -1% | -21% | -3% | -13%[11.4 µM] | . | . | . | .
CCCS(=O)(=O)c1ncc(Cl)c(C(=O)Nc2sc3c(c2C(=O)NCC)CCCC3)n1 | . | ? | . | . | . | 2% | 3.2* | ? | 5.8µM* | ?
O=C(/C=C/c1ccc([N+](=O)[O-])cc1)c1cccnc1 | 35% | 32µM* | 56µM* | 18µM* | 5% | -4% | 24* | 8.9µM* | 33% | ?
CC1(C)CC(=O)C(=Cc2cn(-c3ccccc3)nc2-c2ccccc2)C(=O)C1 | . | ? | ? | . | ? | -5% | . | . | . | .
COc1ccc(S(=O)(=O)Nc2cc(Sc3ncn[nH]3)c(O)c3ccccc23)cc1 | ? | ? | 20µM* | 3.5µM* | . | 50µM* | 21* | ? | ? | 18µM*
O=C(NC1(O)C(=O)c2ccccc2C1=O)c1ccccc1 | -7% | 0% | ? | ? | 3% | -5% | 1* | 1µM* | 6% | 12%
CS(=O)(=O)c1nc(-c2ccc(F)cc2)cc(C(F)(F)F)n1 | 0% | 18µM* | 7.9µM* | ? | 0% | 18% | 19* | ? | ? | ?
O=C(Nc1nc(-c2ccccn2)cs1)c1cc(Cl)ccc1[N+](=O)[O-] | -18% | 20%[57.1 µM] | 79µM* | 45µM* | -12% | 8%[57.1 µM] | 24* | -20% | 2% | -2%
Cc1ccnc(NC(c2cc(C)ccc2O)c2ccc3cccnc3c2O)c1 (stereo not drawn) | -6% | 5µM* | 16µM* | . | ? | 3% | 13* | 11µM* | ? | -29%
COc1ccc(S(=O)(=O)CC(=O)c2cc3cc(Br)ccc3oc2=O)cc1 | ? | -24% | ? | -23% | ? | 0% | 10* | 4µM* | -26% | 28%
COc1cc(C2Oc3ccccc3C=C2[N+](=O)[O-])cc(OC)c1OC (stereo not drawn) | -11% | ? | 22µM* | ? | 22% | -9% | 17* | ? | ? | ?
COc1ccc(Cn2c(CCC(=O)Nc3ccc(Br)c(C)c3)nc3cccnc32)cc1 | -9% | 13% | -18% | . | 0% | -1% | . | . | . | .
Cc1ccc2nc(SCC(=O)NCC3CCCO3)c(C#N)cc2c1 (stereo not drawn) | 0% | 7%[57.1 µM] | 4% | 23% | 5% | 9%[57.1 µM] | . | . | . | .
CCOC(=O)C1=C(N)OC2=C(C(=O)CCC2)C1c1ccc2c(c1)OCO2 (stereo not drawn) | . | 7% | 4% | . | 3% | 5% | . | . | . | .
O=c1c(OCc2ccccc2)cccn1Cc1ccccc1 | . | . | . | . | 3% | . | . | . | . | .

Compound activity deposited in PubChem by National Center for Advancing Translational Sciences (NCATS).
